An excerpt weighted towards active compounds, which were near 3.9% of everything screened.
HT1080 IDH1KD tx – qHTS for induction of synthetic lethality in tumor cells producing 2HG: qHTS for the HT-1080-IDH1KD cell line. HT-1080 IDH1 knockdown viability, ATP luminescence, 48 h. Potency, µM (top dose mostly 46.1 µM), most hits filed as cytotoxic. actives 2% (n = 360,000)
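In this qHTS, HT-1080 cells depleted of IDH1 are exposed for 48 h at 37 °C to compound titrations. Toxicity is scored from CellTiter-Glo luminescence, with DMSO as full viability and medium alone as none.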
HepG2 viability – qHTS for Inhibitors of TGF-b: Cytotox Counterscreen. HepG2 CAGA-GFP viability, ATP luminescence, 18 h. Potency, µM (series often up to 46.1 µM), actives largely listed as cytotoxic. actives 0.76% (n = 410,000). AID 588856, 2011
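CellTiter-Glo luminescence gave cytotoxicity after 18 hours at 37 degrees C. The cells were HepG2 CAGA-GFP in 1% FBS DMEM, stimulated with 500 pg/mL TGF-beta after compound addition. %Activity was normalised to no-cell wells (complete cell-killing) and DMSO (no toxicity), and curves were fitted and classified.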
TGFb inhibitor – qHTS for Inhibitors of TGF-b. HepG2 CAGA-GFP TGF-b/SMAD3 reporter, GFP fluorescence, 18 h; TGF-beta stimulated, 500 pg/mL final. Potency, µM (titrated, usually from 46.1 µM), hits mostly inhibitors. actives 1.2% (n = 410,000). AID 588855, 2011; note: nearly all actives have a fitted effect of over 65% in size
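HEPG2 CAGA-GFP reporter cells (1000/well, DMEM with 1% FBS) received compounds, then recombinant TGF-beta at 500 pg/mL final for 18 hours at 37 degrees C. Per-cell GFP summed per well was normalised to unstimulated and stimulated DMSO controls before curve fitting.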
HT1080NT lethal – qHTS for induction of synthetic lethality in tumor cells producing 2HG: qHTS for the HT-1080-NT fibrosarcoma cell line. HT-1080-NT fibrosarcoma viability, CellTiter-Glo ATP luminescence, 48 h. Potency, µM (top dose mostly 46.1 µM), actives largely listed as cytotoxic. actives 1.6% (n = 360,000). AID 686970, 2013;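 note: NT is the 2HG producing partner of a matched IDH1 knockdown line; nearly all actives have a fitted effect of over 55% in size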
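HT-1080-NT; 750 cells/well; 5% FBS RPMI; 48 h compound, 37 degrees C; CellTiter-Glo luminescence; curve fitting and curve-class assignment.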
S2 tox – Viability Counterscreen for Primary qHTS for Inhibitors of ATXN expression | S2 cells (HEK-293 line with an ATXN2-luciferase reporter) viability, CellTiter-Fluor protease fluorescence, 24 h | Potency, µM (series often up to 56.7 µM), hits mostly cytotoxic | actives 0.49% (n = 400,000) | AID 651635, 2014; note: nearly all actives have a fitted effect of over 40% in size
ATXN2 expr inh – Primary qHTS for Inhibitors of ATXN expression; HEK-293 ATXN2-luciferase reporter, luminescence, 24 h; Potency, µM (series often up to 57 µM), actives largely listed as inhibitors; actives 0.72% (n = 360,000); note: nearly all actives have a fitted effect of over 55% in size
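ATXN2-luciferase reporter cells (luciferase flanked by upstream and downstream ATXN2 gene portions) were treated 24 h at 37 °C with compounds at up to 57 uM. SteadyGlo luminescence gave expression; GF-AFC fluorescence gave viability.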
Large screens that a line does not name were inactive. Calls come from the whole dose curve; as a rule, active = well fitted curve in the direction sought with a large enough effect; inconclusive = small, poorly fitted or top-dose-only effect, or another doubt; inactive = no such curve, though single readings can be large; an effect the other way counts as inactive or inconclusive.

CC1=Nc2cc(C(=O)NCCc3ccc(Cl)cc3)ccc2Sc2c(C)ccc(C)c21	TGFb inhibitor 7.94µM, S2 tox inconclusive (no result: HT1080 IDH1KD tx, HT1080NT lethal)
CCCc1cc(C(=O)N/N=C/c2ccc(C)o2)c2ccccc2n1	HT1080 IDH1KD tx 20.6µM, HT1080NT lethal inconclusive
Cc1ccc(/C=N/NC(=O)c2cc(-c3ccccc3)nc3ccccc23)o1	HT1080 IDH1KD tx inconclusive, HT1080NT lethal inconclusive
COc1ccc(C(=O)CSc2nc(C(C)(C)C)nc3ccccc23)cc1	TGFb inhibitor 20µM
CCOC(=O)COc1ccc2c(C)c(CCN(CC)CC)c(=O)oc2c1	none (no result: HT1080 IDH1KD tx, HepG2 viability, TGFb inhibitor, HT1080NT lethal, ATXN2 expr inh)
O=C(NC1CCN(C(=O)N2c3ccccc3Sc3ccccc32)CC1)c1ccccc1Cl	HT1080 IDH1KD tx inconclusive, TGFb inhibitor inconclusive, HT1080NT lethal inconclusive
O=C(NCCc1ccncc1)c1cnn(-c2ncc3c(n2)-c2ccccc2CCC3)c1C1CC1	none (no result: HT1080 IDH1KD tx, HepG2 viability, TGFb inhibitor, HT1080NT lethal, ATXN2 expr inh)
COc1ccc(/C=N/Nc2cc(N3CCOCC3)ncn2)c(OC)c1	none
CCc1ccc(NC(=O)c2sc(-n3nc(C)c(Cc4ccc(OC)cc4)c3C)nc2C)cc1	none (no result: HT1080 IDH1KD tx, HT1080NT lethal, S2 tox, ATXN2 expr inh)
NC(=O)c1cc(-c2ccccc2)sc1NC(=O)CN1CCCCC1	HT1080 IDH1KD tx 15µM, TGFb inhibitor inconclusive, HT1080NT lethal inconclusive, S2 tox inconclusive
Cc1ccc(N2CCN(c3cc(C)nc4c(-c5ccc(Cl)cc5)c(C)nn34)CC2C)cc1 (configuration not stated)	none (no result: HT1080 IDH1KD tx, HT1080NT lethal, S2 tox, ATXN2 expr inh)
Cc1c(N2C(=O)/C(=C/c3ccc(N(C)C)cc3)N(C)C2=S)c(=O)n(-c2ccccc2)n1C	S2 tox 13µM
Cc1cc(NC(=O)CSc2nc3cc(Cl)ccc3o2)no1	none
COc1cc(C(=O)N(Cc2ccc(F)cc2)Cc2ccco2)cc(OC)c1OC	none (no result: HT1080 IDH1KD tx, HT1080NT lethal, S2 tox, ATXN2 expr inh)
CCCOc1ccc(C(=O)CCN2CCCCC2)cc1	TGFb inhibitor inconclusive, HT1080NT lethal inconclusive
CCCCn1c(/C=C/c2ccco2)nc2ccccc21	none
CCCCCCC1(C)NC(c2ccc3c(c2)OCO3)=CC(c2cc(Br)ccc2O)N1 (configuration not stated)	TGFb inhibitor inconclusive (no result: HT1080 IDH1KD tx, HT1080NT lethal, S2 tox, ATXN2 expr inh)
CC(=O)Oc1ccc(-c2ccc(C(=O)OCC(=O)N(C)CC(=O)Nc3ccccc3Cl)cc2)cc1	HT1080 IDH1KD tx inconclusive, TGFb inhibitor inconclusive, HT1080NT lethal 18.4µM
CCOc1ccccc1Nc1ccc2cc(S(=O)(=O)N3CCCCC3)ccc2n1	none (no result: HT1080 IDH1KD tx, HT1080NT lethal)
C[C@@H]1CN([C@H](C)CO)C(=O)c2c(c3ccccc3n2C)-c2ccccc2CO[C@H]1CN(C)Cc1ccc(Oc2ccccc2)cc1	HT1080 IDH1KD tx inconclusive, TGFb inhibitor 15.8µM, HT1080NT lethal inconclusive, S2 tox inconclusive, ATXN2 expr inh inconclusive
O=C1Nc2cc(C(=O)NCCCN3CCOCC3)ccc2S/C1=C/c1cccc(Cl)c1	none (no result: ATXN2 expr inh)
CC(=O)/C(=N\Nc1ccccc1Cl)Sc1cccc2cccnc12	HT1080 IDH1KD tx inconclusive, TGFb inhibitor inconclusive, HT1080NT lethal 20.6µM, ATXN2 expr inh inconclusive
c1ccc(-c2nc(N3CCN(c4ccccc4)CC3)nc(-n3ccnc3)n2)cc1	HT1080 IDH1KD tx inconclusive, HT1080NT lethal 11.2µM
Cc1cc2c(cc1S(=O)(=O)Nc1cccc(C(F)(F)F)c1)OCCN2C	TGFb inhibitor 3.55µM (no result: HT1080 IDH1KD tx, HT1080NT lethal, S2 tox, ATXN2 expr inh)
CCOC(=O)[C@H]1O[C@@H]1C(=O)N[C@@H](CC(C)C)C(=O)NCCC(C)C	TGFb inhibitor inconclusive, S2 tox 3.2µM
CN(C)CCCNc1nc(-c2ccccc2)nc2ccccc12	HT1080 IDH1KD tx inconclusive, ATXN2 expr inh inconclusive
COc1ccc(-c2cc3ccc(OC)cc3cn2)cc1	none

From PubChem
